Screens (PubChem BioAssay)
MPTP block: permeability transition pore inhibition | 1.4% of 360,000 active | isolated mouse mitochondria, Ca2+ swelling absorbance, 30 min | inhibition, % at 10 µM;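 active means inhibition of 50% or more, scaled per plate between neutral and stimulator controls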;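 further: 0% = DMSO wells given calcium and 100% = 1 mM EGTA wells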
NR3A LBD binder: modulators (binders) of human NR3A ligand-binding domain; Tm shift relative to glycine control, % at 25 µM; NR3A LBD differential scanning fluorimetry, Tm shift; 0% = protein alone, 100% = glycine-bound protein; 2.5% of 340,000 active; AID 1259313;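 active means melting temperature shift of at least 10% of the positive control shift, at one fixed dose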
CSC inhib: blocks cancer stem cells. cancer stem cell-like cells viability, luminescence. inhibition, % at 7.5 µM. 1.1% of 300,000 active; in the data active means inhibition above about 75%; tested in HMLE shEcad cells
Beta apoptosis: blocks beta cell apoptosis; INS-1E cytokine-induced death, ATP luminescence, 48 h; percent of positive-control rescue, neutral wells zero; 0.8% of 300,000 active; protection from apoptosis, % (concentration not given with the values);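 active means Every replicate reaches about 75%, or at least half do and their mean reaches it too, limit read from the data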;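 further: 0% = cytokine-treated negative control wells and 100% = positive control rescue; higher means more ATP so stronger rescue from cytokine killing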
Mdm2 MdmX PPI: inhibitors of human Mdm2/MdmX interaction | 3% of 330,000 active | O15151+Q00987 | inhibition, % at 8 µM | SaOS-2 split-luciferase Mdm2/MdmX complementation, luminescence | AID 485346;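 active means inhibition of at least 50% at 8 µM in the primary screen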
Target sequence (O15151 whole entry, looked up): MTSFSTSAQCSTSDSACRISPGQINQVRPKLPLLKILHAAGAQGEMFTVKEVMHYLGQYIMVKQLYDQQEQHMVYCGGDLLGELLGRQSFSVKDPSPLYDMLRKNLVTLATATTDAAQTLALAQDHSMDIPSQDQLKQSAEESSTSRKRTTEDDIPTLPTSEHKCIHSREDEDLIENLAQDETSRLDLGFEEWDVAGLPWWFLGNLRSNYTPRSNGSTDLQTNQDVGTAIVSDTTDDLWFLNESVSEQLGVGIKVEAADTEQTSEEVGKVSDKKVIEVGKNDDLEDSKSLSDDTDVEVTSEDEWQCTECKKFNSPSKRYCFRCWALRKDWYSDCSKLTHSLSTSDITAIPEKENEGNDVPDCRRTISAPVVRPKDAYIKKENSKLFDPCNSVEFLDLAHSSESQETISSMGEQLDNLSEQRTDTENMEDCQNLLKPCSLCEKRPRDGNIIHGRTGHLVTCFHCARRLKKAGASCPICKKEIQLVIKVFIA
Target sequence (Q00987 whole entry, looked up): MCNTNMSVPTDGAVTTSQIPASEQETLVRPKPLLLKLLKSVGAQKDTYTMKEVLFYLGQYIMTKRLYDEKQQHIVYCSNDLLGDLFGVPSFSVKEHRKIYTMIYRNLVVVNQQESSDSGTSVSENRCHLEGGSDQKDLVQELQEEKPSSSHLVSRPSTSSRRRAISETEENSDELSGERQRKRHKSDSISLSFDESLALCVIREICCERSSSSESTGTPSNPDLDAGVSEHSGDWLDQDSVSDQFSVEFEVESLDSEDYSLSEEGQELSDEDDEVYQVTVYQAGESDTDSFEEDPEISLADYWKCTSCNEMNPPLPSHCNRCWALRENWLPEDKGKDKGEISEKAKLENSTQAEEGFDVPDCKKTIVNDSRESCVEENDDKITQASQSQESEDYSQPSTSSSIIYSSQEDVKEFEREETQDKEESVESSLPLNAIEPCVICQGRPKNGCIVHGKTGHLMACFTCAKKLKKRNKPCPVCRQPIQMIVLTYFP
Gli-Sufu block: blocks Gli-Sufu signaling in a luciferase reporter; inhibition, % at 5 µM; AID 588413; Sufu-KO-LIGHT fibroblasts, Gli luciferase reporter luminescence; 0.74% of 340,000 active;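 active means inhibition above about 55%, limit read from the data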;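 further: 0% = DMSO-treated cells and 100% = wells with medium but no cells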
* marks the source's active call; other numbers are inactive results; nt = not tested or not shown. Most compounds without a hit are left out; they make up all but 6.6% or so of the library.

SMILES | MPTP block | NR3A LBD binder | CSC inhib | Beta apoptosis | Mdm2 MdmX PPI | Gli-Sufu block
CCN(CC)C(=O)c1ccc(NS(=O)(=O)c2ccc3[nH]c(=O)[nH]c3c2)cc1 | 0.0 | 2.5 | -3.3 | -3.4 | 23.9 | -4.3
N#CC(C#N)=C1C=C2C=C(N3CCCCC3)CCC2CC1 (stereo unspecified) | nt | 21.0* | 13.9 | -2.6 | nt | 1.7
CC(=O)N(Cc1nc2sc(C)c(C)c2c(=O)[nH]1)C1CCCC1 | -1.5 | -0.9 | -7.3 | 1.2 | 8.9 | 3.7
O=C(Nc1ncc(Cc2cccc([N+](=O)[O-])c2)s1)c1ccco1 | -1.6 | -0.9 | 97.1* | 1.1 | -31.8 | -26.6
CC(=O)N1CCN(C(c2ccccc2)c2ccccc2)CC1 | nt | nt | nt | nt | -1.3 | 18.5
c1ccc(-c2cncn2-c2ccccc2)cc1 | 1.8 | 1.3 | 1.3 | -6.1 | -15.3 | -10.5
CC(=O)Nc1ccc(S(=O)(=O)Nc2nc3ccccc3nc2Nc2ccccc2)cc1 | 2.5 | 10.2* | 10.2 | -3.6 | -6.6 | -1.2
O=C(NC1CC1)c1ccc(CSCc2ccc(Cl)cc2)o1 | 1.5 | nt | nt | nt | nt | nt
Nc1nc(SCC(=O)Nc2ccc3c(c2)CCC3)n[nH]1 | -1.9 | 2.4 | -23.7 | -8.1 | -10.9 | -4.3
O=C1CC(SC2=NCCS2)C(=O)N1c1ccc(Cl)cc1 (stereo unspecified) | -0.9 | 23.7* | 14.5 | 2.4 | -31.1 | 6.2
Cc1ccc(C(=O)OCC(=O)NC2CCCC2)cc1 | 0.0 | 2.7 | nt | nt | 12.4 | -5.9
CCNC(=O)c1ccc(CSc2nc3ccccc3s2)cc1 | 3.4 | 32.6* | 5.9 | -3.4 | -31.7 | -35.6
CCOC(=O)C1(C)CCCN1C(=O)c1ccccc1F (stereo unspecified) | 0.6 | nt | nt | nt | nt | nt
Fc1ccc(-c2csc(Nc3ccccn3)n2)c(F)c1 | 1.5 | 31.9* | -0.2 | 4.8 | -214.3 | -0.5
O=C(N/N=C/C=C\c1cccc([N+](=O)[O-])c1)c1cccnc1 | 0.2 | 12.5* | -1.6 | nt | -6.9 | 4.7
COc1ccccc1OCCCOc1ccc([N+](=O)[O-])cc1Cl | -1.7 | -8.6 | 34.2 | 1.7 | -78.5 | -56.0
O=C(CN1CCOCC1)Nc1ncc(Cc2ccccc2Cl)s1 | 0.6 | -2.5 | nt | nt | -14.2 | -1.7
CCOc1ccc(NC(=O)CCNS(=O)(=O)c2ccc3c(c2)CC(C)N3C(C)=O)cc1 (stereo unspecified) | -1.0 | -0.8 | -14.4 | nt | 29.6 | -8.0
NC(=O)CCCn1c(C(=O)c2ccc(Cl)cc2)c2ccc(C(F)(F)F)cc2[n+]1[O-] | -1.4 | 3.0 | -12.1 | -2.4 | -5.1 | -0.6
CCCS(=O)(=O)NC(=O)C1(C)CCN(C(=O)c2c(-c3ccccc3)noc2C)C1 (stereo unspecified) | -0.8 | nt | nt | nt | nt | nt
Cn1c(SCc2cccnc2)nc2c(c1=O)SCC2 | 0.3 | 1.0 | -6.7 | -8.2 | -7.2 | -2.0
COc1ccc(C)cc1NC(=O)NNC(=O)C(C)Oc1ccc(F)cc1Cl (stereo unspecified) | -1.6 | 0.3 | -0.7 | -6.6 | 9.0 | 0.3
COc1ccc(-c2sc3ccccc3c2/C=C/c2ccncc2)cc1 | -1.2 | 0.8 | 102.5* | -8.4 | 4.0 | -14.5
COc1ccc(-c2cc3c(=O)n(CC(=O)N4CCCC4)ncn3n2)cc1 | -0.7 | -2.4 | -1.4 | 1.1 | 10.7 | -3.4
COC/C=C/C1=CC2=CC(=O)C(C)(OC(=O)c3cnc4ccccc4n3)C(=O)C2=CN1CCc1c[nH]c2ccccc12 (stereo unspecified) | nt | nt | 2.4 | 4.8 | 7.5 | nt
SMILES | MPTP block | NR3A LBD binder | CSC inhib | Beta apoptosis | Mdm2 MdmX PPI | Gli-Sufu block
CCOc1ccc(C(=O)NC(=S)Nc2cccc(NC(=O)c3ccco3)c2)cc1[N+](=O)[O-] | 1.6 | 16.3* | 1.1 | 4.8 | 36.3 | 6.7
O=C(Oc1ccc2ccc(=O)oc2c1)c1ccc([N+](=O)[O-])cc1 | 1.4 | -4.0 | -0.6 | -4.3 | 26.6 | 1.2
Cc1cc(-c2nc3cc(F)ccc3s2)ccc1N | 2.2 | 13.0* | nt | nt | nt | -78.7
CNC(=S)n1cnc(N)n1 | -0.7 | 12.1* | -14.7 | -12.5 | 12.1 | -2.2
CCOc1ccc(S(=O)(=O)N2CCN=C2c2ccccc2)cc1 | -0.2 | 0.4 | 117.4* | 4.7 | 46.2 | -0.2
CCOc1ccc(Br)cc1S(=O)(=O)Nc1ccc(C(=O)Nc2ccc(C)cc2)cc1 | -3.6 | 17.6* | 12.1 | 6.2 | 29.3 | 6.1
CCOC(=O)c1c(C)[nH]c(C(=O)OCC(=O)NC(C)(C)C)c1C | -1.1 | -1.8 | -11.0 | 85.5* | 21.2 | -5.0
CCOc1cc(/C=N/NC(=O)c2cc(C3CC3)[nH]n2)ccc1O | -1.3 | 25.5* | 4.5 | 4.1 | 14.4 | -3.5
Cc1cccc(NC(=O)C2CCN(C(=O)c3ccc(F)cc3)CC2)n1 | -0.3 | -0.9 | -6.3 | -5.6 | 13.4 | 1.1
O=C(CNC(=O)c1ccccc1)NCC(O)c1ccc([N+](=O)[O-])cc1 (stereo unspecified) | -2.0 | -1.0 | -0.5 | -1.2 | 1.9 | -0.8
Cc1ccc(NC(=O)C(C)OC(=O)c2ccc(NS(=O)(=O)c3ccc(F)c(F)c3)cc2)cc1 (stereo unspecified) | 20.5 | 28.1* | 8.6 | nt | 18.4 | -1.9
CCOc1ccc(-c2c(C(=O)N/N=C/c3ccccc3)nnn2-c2nonc2N)cc1 | 3.2 | -1.0 | -4.1 | -11.1 | -3.1 | -9.0
O=C(Cc1ccccc1F)OCN1C(=O)c2ccccc2C1=O | -0.5 | -0.8 | -1.0 | -3.3 | 0.9 | 3.7
CCOc1ccccc1NC(=O)CC1(CC(=O)N2CCOCC2)CCCC1 | -0.8 | 12.8* | nt | nt | 8.9 | -3.4
Cc1ccc(CN2C(=O)N/C(=C\c3ccc(N4CCOCC4)cc3)C2=O)cc1 | -7.0 | 16.6* | 29.7 | -3.0 | 7.1 | 3.0
CC(C)(O)CC[C@@H](O)[C@](C)(O)C1CC[C@@]2(O)C3=CC(=O)[C@@H]4C[C@@H](O)[C@@H](O)C[C@]4(C)C3CC[C@]12C (stereo partly specified) | -1.7 | 10.1* | -16.6 | -0.7 | -13.5 | -18.6
O=C(Nc1ccc(Cl)cc1Cl)NC1CCCC1 | 1.6 | 0.5 | 9.9 | 3.0 | -0.2 | -13.4
COc1cc(NC(=O)c2cccc([N+](=O)[O-])c2)ccc1NC(=O)c1ccco1 | 2.1 | 27.0* | -4.2 | -3.3 | -7.8 | 1.6
COc1cc(NC(=O)c2cnc(N)s2)cc(C(=O)Nc2cccc(C(F)(F)F)c2)c1 | 0.5 | 36.7* | 50.2 | 2.5 | 35.2 | -4.3
COc1ccccc1-c1cnc(C(O)c2ccc(F)c(F)c2)[nH]1 (stereo unspecified) | 0.7 | nt | nt | nt | nt | nt
CC1(C)CCC(=O)c2ccccc21 | 0.1 | 0.4 | nt | nt | nt | 5.3
